Measurements published in PubChem BioAssay (Tox21).
Values without a mark were called inactive. Results filed as inconclusive are left out. Entries that show only a call come without a potency. Calls of active or inactive are those of the source. Unless noted, calls follow the shape of the full dose curve.

How the values were obtained:
[1] = biological target: Gonadotropin-releasing hormone receptor (Homo sapiens) (UniProt P30968); test: Human gonadotropin-releasing hormone receptor (GnRHR) small molecule agonists, calcium flux assay in GnRHR-HEK293 cells (AID 1920063); also: nearly all actives have a fitted effect of over 35% in size
Outline: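 Agonist activity was measured as intracellular calcium flux in HEK293 cells engineered to stably express human GnRHR. After dye loading for 1 hour at 37 C, compounds in DMSO were added and fluorescence was followed for 3 minutes.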

[2] = biological target: KiSS-1 receptor (Homo sapiens) (UniProt Q969F8); test: Human kisspeptin (KISS1R) small molecule agonists, calcium flux assay in KISS1R-HEK293 cells (AID 1920064; active = well fitted activation curve with a large enough effect in the repeat runs)
Outline: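 Agonist activity is monitored as intracellular calcium rise in engineered HEK293 cells carrying human KISS1R. Cells are dye-loaded for 1 h at 37 C before compound addition, and fluorescence is recorded for 3 min.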

[3] = G protein-coupled receptor (GPCR) small molecule agonists, calcium flux assay: HEK293 wild type cell line counter screen (AID 1920065)
Outline: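 Seed cells, incubate 18 h (37 C, 5% CO2); add calcium dye, 1 h at 37 C; pin-transfer compounds, ATP control or DMSO; read fluorescence 480/540 nm each second for 3 min.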

[4] = p53 small molecule agonists, cell-based qHTS assay with human liver microsomes (AID 1963577);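 also: p53 response element beta-lactamase reporter cells with liver microsomes plus NADPH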
Outline: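 16 h, 37 C exposure of p53RE-bla cells to compounds with human liver microsomes and NADPH (0.5 mg/mL final each); detection via LiveBLAzer mixture, 2 h dark at room temperature.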

[5] = p53 small molecule agonists, cell-based qHTS assay with rat liver microsomes (AID 1963578)
Outline: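 With rat liver microsomes and NADPH present (0.5 mg/mL final each), p53RE-bla cells are treated with compound for 16 h at 37 C. LiveBLAzer detection mixture is then applied for 2 h at room temperature in the dark.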

[6] = p53 small molecule agonists, cell-based qHTS assay with human liver microsomes: qHTS cell viability counter screen (AID 1963579); also: nearly all actives have a fitted effect of over 45% in size; also: potency is read from the fitted curve at half-maximal effect
Outline: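 In this multiplexed counter screen, the reporter plates were subsequently treated with CellTiter-Glo so that cell viability, reflected by luminescence, could be recorded for p53RE-bla cells dosed 16 h with compounds under microsomal activation (HLM and NADPH).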

[7] = p53 small molecule agonists, cell-based qHTS assay with rat liver microsomes: qHTS cell viability counter screen (AID 1963580); also: nearly all actives have a fitted effect of over 45% in size
Outline: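 Cytotoxicity counter screen: intracellular ATP read by CellTiter-Glo luminescence in the p53 reporter wells. HCT-116 p53RE-bla cells were treated for 16 h at 37 C alongside rat liver microsomes and NADPH, each 0.5 mg/mL final.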

[8] = p53 small molecule agonists, cell-based qHTS assay: qHTS cell viability counter screen (AID 1963581); also: nearly all actives have a fitted effect of over 45% in size
Outline: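 Viability was counter-screened in parallel with the p53 agonist reporter by measuring intracellular ATP luminescence in the same HCT-116 p53RE-bla wells after 16 h compound treatment at 37 C.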

[9] = p53 small molecule agonists, cell-based qHTS assay (AID 1963582; active = well fitted activation curve with a large enough effect in the signal ratio in the repeat runs, not every such curve was filed as active; the % refers to the signal ratio)
Outline: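 Cells carrying a p53-responsive bla reporter are treated with test compounds for 16 h at 37 C; beta-lactamase activity is then detected with LiveBLAzer B/G FRET substrate after 2 h at room temperature.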

[10] = biological target: D(2) dopamine receptor (Homo sapiens) (UniProt P14416); test: Dopamine D2 receptor (DRD2) small molecule agonists, cell-based qHTS assay (AID 1963594); also: nearly all actives have a fitted effect of over 35% in size
Outline: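 cAMP accumulation in DRD2-HEK293 cells measured by HTRF after 1 h detection; compounds added 10 min before NKH477 (200nM […]) forskolin-analogue stimulation, 30 min at room temperature, with Ro20-1724 present at 0.1 mM final.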

[11] = biological target: 5-hydroxytryptamine receptor 2A (Homo sapiens) (UniProt P28223); test: 5-hydroxytryptamine receptor 2A (HTR2A) small molecule antagonists, cell-based qHTS assay (AID 1963586); also: nearly all actives have a fitted effect of over 45% in size
Outline: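 CHO cells stably expressing human HTR2A were plated for 18 h at 37 C, then loaded with calcium dye for 1 h. Compounds were preincubated 5 min at room temperature before DOI (4 nM solution) was added. Kinetic fluorescence was read for 3 min.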

[12] = biological target: 5-hydroxytryptamine receptor 2A (Homo sapiens) (UniProt P28223); test: 5-hydroxytryptamine receptor 2A (HTR2A) small molecule agonists, cell-based qHTS assay (AID 1963587); also: nearly all actives have a fitted effect of over 30% in size; also: potency is read from the fitted curve at half-maximal effect
Outline: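 Kinetic calcium-flux fluorescence (2 min, 1 sec intervals) after compound addition in agonist mode. HTR2A-CHO cells were cultured 18 h, then dye-loaded 1 h at 37 C.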

[13] = biological target: Muscarinic acetylcholine receptor M1 (Homo sapiens) (UniProt P11229); test: Cholinergic receptor muscarinic 1 (CHRM1) small molecule antagonists, cell-based qHTS assay (AID 1963588); also: nearly all actives have a fitted effect of over 40% in size
Outline: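 Compounds were tested at 15 concentrations in three independent runs. Dye-loaded CHRM1-CHO cells were exposed 5 min at room temperature before stimulation by acetylcholine added at 50nM. Intracellular calcium was read kinetically on FDSS for 3 min.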

[14] = cAMP Responsive Elements (CRE) small molecule agonists, cell-based qHTS assay (AID 1963590)
Outline: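 Cells carrying a CRE-driven beta-lactamase reporter (HEK 293T) are seeded, incubated overnight (18 h), and treated with test compounds for 3 h at 37 C; reporter activity is then detected with a FRET substrate after 2 h at room temperature.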

[15] = cAMP Responsive Elements (CRE) small molecule antagonists, cell-based qHTS assay (AID 1963591; active = well fitted inhibition curve with a large enough effect in the signal ratio in the repeat runs, not every such curve was filed as active; the % refers to the signal ratio)
Outline: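 Cells (CRE-bla HEK 293T, DMEM with 10% dialyzed FBS and 25 mM HEPES) are seeded and incubated 18 h. Compounds are added with NKH477 agonist at 0.25 uM final for 3 h, then FRET substrate for 2 h.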

[16] = biological target: Beta-2 adrenergic receptor (Homo sapiens) (UniProt P07550); test: Adrenergic beta2 receptor (ADRB2) small molecule antagonists, cell-based qHTS assay (AID 1963592); also: series mostly up to about 92 µM; nearly all actives have a fitted effect of over 50% in size
Outline: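 Assay format: CHO-ADRB2 cells, 18-20hr seeding at 37C/5% CO2, then compound plus 1nM isoproterenol agonist mix for 0.5hr RT. Homogeneous time-resolved fluorescence cAMP detection after 1hr, expressed as 665/615 nm ratio.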

[17] = biological target: Beta-2 adrenergic receptor (Homo sapiens) (UniProt P07550); test: Adrenergic beta2 receptor (ADRB2) small molecule agonists, cell-based qHTS assay (AID 1963593);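 also: CHO cells stably overexpressing human ADRB2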
Outline: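 CHO cells stably over-expressing ADRB2 were plated overnight at 37C, then dosed with compounds plus a stimulation mix containing 100uM IBMX and 25uM Ro-20-1724 for 0.5hr at room temperature. cAMP was measured by HTRF competition, 1hr.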

[18] = biological target: D(2) dopamine receptor (Homo sapiens) (UniProt P14416); test: Dopamine D2 receptor (DRD2) small molecule antagonists, cell-based qHTS assay (AID 1963595; active = well fitted inhibition curve with a large enough effect in the signal ratio in the repeat runs, with a control signal flat; the % refers to the signal ratio)
Outline: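 HTRF cAMP read-out at 665 and 620 nm emission (340 nm excitation). Antagonist mode: compounds were tested against 12 nM quinpirole in DRD2-HEK293 cells, with 200 nM NKH477 raising cAMP and 0.1 mM Ro20-1724 blocking its breakdown.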

[19] = biological target: Muscarinic acetylcholine receptor M1 (Homo sapiens) (UniProt P11229); test: Cholinergic receptor muscarinic 1 (CHRM1) small molecule agonists, cell-based qHTS assay (AID 1963589); also: nearly all actives have a fitted effect of over 35% in size
Outline: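 Cells were plated and incubated 18 h at 37 C/5% CO2, loaded with calcium dye for 1 h at 37 C, then treated with compounds in DMSO. Fluorescence was recorded kinetically at 1 sec intervals.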

Sequence of Beta-2 adrenergic receptor (Homo sapiens) (P07550 whole entry, looked up): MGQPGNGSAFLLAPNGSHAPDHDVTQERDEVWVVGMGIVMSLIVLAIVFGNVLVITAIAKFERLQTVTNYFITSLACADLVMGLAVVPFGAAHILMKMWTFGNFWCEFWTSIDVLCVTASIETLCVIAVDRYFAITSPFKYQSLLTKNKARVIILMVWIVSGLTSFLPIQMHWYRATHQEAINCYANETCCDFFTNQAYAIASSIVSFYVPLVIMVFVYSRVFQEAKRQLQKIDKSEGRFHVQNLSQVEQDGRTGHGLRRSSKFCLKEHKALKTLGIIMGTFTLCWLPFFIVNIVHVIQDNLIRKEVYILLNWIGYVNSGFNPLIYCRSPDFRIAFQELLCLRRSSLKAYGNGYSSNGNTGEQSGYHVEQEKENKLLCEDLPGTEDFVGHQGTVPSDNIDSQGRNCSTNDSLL
Sequence of Muscarinic acetylcholine receptor M1 (Homo sapiens) (P11229 whole entry, looked up): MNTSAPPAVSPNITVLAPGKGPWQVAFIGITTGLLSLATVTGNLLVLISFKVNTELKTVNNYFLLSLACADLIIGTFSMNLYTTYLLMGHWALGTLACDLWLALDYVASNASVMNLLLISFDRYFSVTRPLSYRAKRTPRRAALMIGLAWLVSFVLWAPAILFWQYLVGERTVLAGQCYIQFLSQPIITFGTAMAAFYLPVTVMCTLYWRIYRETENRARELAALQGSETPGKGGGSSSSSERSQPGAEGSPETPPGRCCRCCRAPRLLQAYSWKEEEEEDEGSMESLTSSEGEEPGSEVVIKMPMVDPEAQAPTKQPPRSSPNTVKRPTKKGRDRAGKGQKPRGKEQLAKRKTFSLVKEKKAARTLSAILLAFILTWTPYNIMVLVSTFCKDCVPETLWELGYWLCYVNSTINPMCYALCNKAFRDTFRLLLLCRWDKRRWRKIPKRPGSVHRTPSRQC
Sequence of KiSS-1 receptor (Homo sapiens) (Q969F8 whole entry, looked up): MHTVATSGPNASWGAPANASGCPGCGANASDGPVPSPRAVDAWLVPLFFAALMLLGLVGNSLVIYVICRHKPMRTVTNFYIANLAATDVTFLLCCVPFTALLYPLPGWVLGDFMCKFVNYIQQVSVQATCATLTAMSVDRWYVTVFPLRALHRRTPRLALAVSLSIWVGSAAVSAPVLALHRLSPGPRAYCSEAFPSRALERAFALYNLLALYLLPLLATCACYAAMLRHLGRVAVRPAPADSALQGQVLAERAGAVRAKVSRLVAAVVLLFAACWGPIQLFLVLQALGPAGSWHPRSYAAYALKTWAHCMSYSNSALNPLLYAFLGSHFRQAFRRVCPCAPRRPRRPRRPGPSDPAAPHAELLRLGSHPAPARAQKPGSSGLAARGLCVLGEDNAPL
Sequence of D(2) dopamine receptor (Homo sapiens) (P14416 whole entry, looked up): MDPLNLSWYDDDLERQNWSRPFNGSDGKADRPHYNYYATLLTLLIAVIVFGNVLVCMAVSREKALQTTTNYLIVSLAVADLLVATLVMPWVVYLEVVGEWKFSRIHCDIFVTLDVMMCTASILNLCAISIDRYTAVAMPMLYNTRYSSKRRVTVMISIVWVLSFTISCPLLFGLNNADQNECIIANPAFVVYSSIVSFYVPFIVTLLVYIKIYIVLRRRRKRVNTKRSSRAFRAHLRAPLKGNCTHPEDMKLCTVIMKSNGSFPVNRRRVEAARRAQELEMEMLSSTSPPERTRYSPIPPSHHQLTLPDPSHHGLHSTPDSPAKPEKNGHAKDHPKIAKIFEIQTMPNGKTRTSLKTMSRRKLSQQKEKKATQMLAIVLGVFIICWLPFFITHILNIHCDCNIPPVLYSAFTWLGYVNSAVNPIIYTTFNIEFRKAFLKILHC
Sequence of Gonadotropin-releasing hormone receptor (Homo sapiens) (P30968 whole entry, looked up): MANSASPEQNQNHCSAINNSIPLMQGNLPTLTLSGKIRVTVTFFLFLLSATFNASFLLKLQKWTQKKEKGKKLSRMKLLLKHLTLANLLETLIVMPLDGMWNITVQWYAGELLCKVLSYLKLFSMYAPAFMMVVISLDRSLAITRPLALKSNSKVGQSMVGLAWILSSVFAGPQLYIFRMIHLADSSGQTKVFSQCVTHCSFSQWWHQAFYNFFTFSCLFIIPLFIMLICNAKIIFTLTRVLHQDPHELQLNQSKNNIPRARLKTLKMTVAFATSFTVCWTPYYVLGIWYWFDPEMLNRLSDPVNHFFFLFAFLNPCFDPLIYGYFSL
Sequence of 5-hydroxytryptamine receptor 2A (Homo sapiens) (P28223 whole entry, looked up): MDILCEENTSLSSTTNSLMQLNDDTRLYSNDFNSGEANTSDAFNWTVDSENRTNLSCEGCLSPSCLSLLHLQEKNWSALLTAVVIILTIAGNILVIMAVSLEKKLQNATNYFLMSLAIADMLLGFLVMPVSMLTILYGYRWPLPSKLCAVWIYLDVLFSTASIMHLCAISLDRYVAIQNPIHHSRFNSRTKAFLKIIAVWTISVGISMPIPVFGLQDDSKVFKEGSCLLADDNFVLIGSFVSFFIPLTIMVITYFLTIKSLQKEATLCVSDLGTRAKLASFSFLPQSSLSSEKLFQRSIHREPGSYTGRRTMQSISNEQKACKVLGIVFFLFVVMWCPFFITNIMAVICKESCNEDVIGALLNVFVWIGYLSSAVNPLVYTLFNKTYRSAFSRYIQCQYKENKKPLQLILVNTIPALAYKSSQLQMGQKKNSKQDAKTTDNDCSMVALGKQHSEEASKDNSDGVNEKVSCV

Row | Structure (SMILES) | Potency [1] | Potency [2] | Potency [3] | Potency [4] | Potency [5] | Potency [6] | Potency [7] | Potency [8] | Potency [9] | Potency [10] | Potency [11] | Potency [12] | Potency [13] | Potency [14] | Potency [15] | Potency [16] | Potency [17] | Potency [18] | Potency [19]
1 | CN1CCC[C@@H]1CCO[C@](C)(c1ccccc1)c1ccc(Cl)cc1 | inactive | inactive | inactive | inactive | inactive | inactive | inactive | inactive | inactive | inactive |  |  |  |  |  |  |  |  | 
2 | COC(=O)CC(C)CCC=C(C)C (stereo not drawn) | inactive | inactive | inactive | inactive | inactive | 45.8 µM (active) |  |  | inactive |  | inactive | inactive | inactive | inactive | inactive | inactive | inactive | inactive | 
3 | C[C@@H]1CC[C@H]2C(C)(C)[C@H]3C[C@@]12CC[C@@]3(C)O | inactive | inactive | inactive | inactive | inactive | inactive | inactive | inactive |  | inactive | inactive | 48.9 µM (active) | inactive | inactive |  | inactive |  | inactive | inactive
4 | CN(C)CCCN1c2ccccc2Sc2ccc(Cl)cc21 | inactive | inactive | inactive | inactive | inactive | inactive | inactive |  |  | inactive |  |  |  |  |  | inactive |  |  | 
5 | CCCCNC(=S)NCCCC | inactive | inactive | inactive | inactive | inactive | inactive | inactive | inactive |  | inactive | inactive | inactive | inactive | inactive |  | inactive | inactive | inactive | inactive
6 | CC1=C(C(=O)O)N2C(=O)[C@@H](NC(=O)[C@H](N)c3ccc(O)cc3)[C@H]2SC1 | inactive | inactive | inactive | inactive | inactive | inactive | inactive | inactive | inactive | inactive | inactive | inactive | inactive | inactive | inactive | inactive |  | inactive | inactive
7 | CC(C)c1cccc(C(C)C)c1NC(=O)NS(=O)(=O)c1cc(C(C)(C)O)co1 | inactive | inactive | inactive | inactive | inactive |  | inactive | inactive | inactive | inactive | inactive | inactive | inactive | inactive | inactive | inactive | inactive | inactive | inactive
